According to PubChem BioAssay AID624330 (Southern Research Specialized Biocontainment Screening …, 2012):
Hit rate of the full screen: of about 340,000 compounds, about 2,100 (0.62%) were called active.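 The calls were made as follows: active = first-screen hits whose inhibition reached a set limit at any dose in the follow-up dose series; inconclusive = inhibition above the set first-screen limit but never retested; inactive = the rest.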 Not all results are given here. Measured potencies and affinities stand elsewhere.

target: Rac GTPase-activating protein 1 (Homo sapiens) (UniProt Q9H0H5); test: MgcRacGAP GTPase-activating activity inhibitors, confirmation, biochemical, ADP Hunter fluorescence, primary and confirmatory (AID 624330); conditions: MgcRacGAP-stimulated Rac1 GTP hydrolysis, at 30 µM, stronger effect = higher value, GST-tagged Rac1 F28L mutant substrate;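 also: fluorescence reports GDP produced by GAP-driven GTP hydrolysis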
Sequence (Q9H0H5 whole entry, looked up): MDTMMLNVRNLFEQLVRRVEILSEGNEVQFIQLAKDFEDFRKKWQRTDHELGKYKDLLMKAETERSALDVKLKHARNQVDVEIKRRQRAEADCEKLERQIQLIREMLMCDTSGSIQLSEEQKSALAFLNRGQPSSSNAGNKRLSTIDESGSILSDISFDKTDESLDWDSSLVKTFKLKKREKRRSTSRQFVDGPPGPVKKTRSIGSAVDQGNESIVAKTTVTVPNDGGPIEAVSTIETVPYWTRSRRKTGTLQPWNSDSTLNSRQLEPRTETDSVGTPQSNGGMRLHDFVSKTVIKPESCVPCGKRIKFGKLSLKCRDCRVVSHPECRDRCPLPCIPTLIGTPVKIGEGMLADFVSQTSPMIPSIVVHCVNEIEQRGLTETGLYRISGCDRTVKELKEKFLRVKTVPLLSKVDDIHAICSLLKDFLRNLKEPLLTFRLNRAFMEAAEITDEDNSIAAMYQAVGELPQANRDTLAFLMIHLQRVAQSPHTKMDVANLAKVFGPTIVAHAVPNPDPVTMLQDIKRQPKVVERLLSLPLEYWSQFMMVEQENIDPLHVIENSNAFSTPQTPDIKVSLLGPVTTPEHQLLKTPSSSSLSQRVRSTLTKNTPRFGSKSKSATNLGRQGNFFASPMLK

inhibition, inactive:
Cc1ccc(NC(=O)C2CCCN(C(=O)NCc3ccccc3)C2)c(C)c1 (centres undefined) 5.67%
CCOC(=O)CCCn1c(C)nc(=O)c(-c2ccccc2)c1C -2.8%
CCCCCCC(=O)OCC(=O)c1ccc2c(c1)NC(=O)CO2 4%
COc1ccccc1NC(=S)N(CCN(C)C)C(C)c1ccncc1 (centres undefined) 4.01%
O=S1(=O)N[C@@H](CC2CCCCC2)COc2cc(Br)ccc21 6.23%
COCC(=O)Nc1cc(C)cn(Cc2cccc(C(F)(F)F)c2)c1=O 3.75%
COc1ccc(CCNC(=O)c2[nH]c(C)c(C(C)=O)c2C)cc1 2.68%
CN(c1ccccc1)S(=O)(=O)c1cccc(NC(=O)CSc2ncn[nH]2)c1 5.76%
Cc1cc(Cl)ccc1OCC(=O)NCc1ccncc1 5.06%
O=C(c1ccccc1-c1ncc[nH]1)N1CCCC(Nc2ccc(F)cc2)C1 (centres undefined) 2.49%
COc1ccc(OC)c(C(=O)N2CCCC(Nc3ccc(F)cc3)C2)c1 (centres undefined) 12.4%
COc1ccc(NC2CCCN(C(=O)c3ccc(OC)cc3OC)C2)cc1 (centres undefined) -1.47%
CC(C)c1ccc(NC2CCCN(C(=O)c3ccccc3-c3ncc[nH]3)C2)cc1 (centres undefined) 8.99%
CC1CN(C(=O)CCNC(=O)c2ccc(Br)cc2)CC(C)O1 (centres undefined) 3.26%
Cc1ccc(OCC(=O)O)c(-n2nc3ccccc3n2)c1 9.25%
Nn1c(-c2cccc(O)c2)nnc1-c1cccc(O)c1 -0.05%
CC(C)CC(=O)NC(=S)Nc1ccc(N2CCN(C(=O)c3cccs3)CC2)cc1 9.14%
COc1ccc(CCNCC(=O)Nc2ccc(OC(F)(F)F)cc2)cc1OC 28.8%
COc1ccc(CNCC(=O)Nc2cccc(S(N)(=O)=O)c2)cc1 24.6%
COC(=O)c1ccc(CNCC(=O)Nc2ccc(C(=O)OC)cc2)cc1 -0.29%
COc1cccc(NC(=O)CNCc2ccccc2)c1 1.69%
CN1CCN(NS(=O)(=O)c2ccc(Cl)s2)CC1 13.4%
CCn1c(SCC(=O)OCc2ccccc2)nc2c1c(=O)n(C)c(=O)n2C -1.89%
CC(=O)Nc1ccc(NC(=O)c2nccnc2C(=O)O)cn1 2.3%
O=C(C(c1ccccc1)C(O)(c1ccccc1)c1ccccc1)N1CCOCC1 (centres undefined) -4.45%
CCNC(=S)N(CCc1c(C)[nH]c2ccccc12)Cc1cc(OC)c(OC)c(OC)c1 13.9%
O=C(CSC1=N/C(=C/c2ccc(Cl)c(Cl)c2)C(=O)N1c1ccccc1F)NC1CC1 6.1%
CN(C(=O)COC(=O)COc1ccc2ccccc2c1)c1ccccc1 5.73%
COc1ccc(OC)c(S(=O)(=O)N2CCC(C(=O)N(C)Cc3ccccc3)CC2)c1 13.1%
CCC(C)n1c(=S)[nH]c2ccccc2c1=O (centres undefined) 5.28%
CC1CCN(CCCn2c(=S)[nH]c3c(sc4ccc([N+](=O)[O-])cc43)c2=O)CC1 17.7%
CCC(C)n1c(SCc2ccc([N+](=O)[O-])cc2)nc2ccsc2c1=O (centres undefined) 2.36%
O=C(O)CCCn1c(=O)[nH]c2ccccc2c1=O 4.27%
COc1cccc(-c2cc3nc(C)cc(N4CCN(C(=O)c5ccoc5)CC4)n3n2)c1 13.9%
CCOc1ccc(/C=C(\C#N)C(=O)Nc2ccccn2)cc1 -0.14%
CCc1noc(C)c1C(=O)N1CCCC(N2CCN(c3cccc(Cl)c3)CC2)C1 (centres undefined) 8.33%
C/C(=N\Nc1ccc([N+](=O)[O-])cc1)c1cccc(N)c1 1.82%
C/C(=N\Nc1ccc([N+](=O)[O-])cc1)c1ccc(C#N)cc1 -4.19%
O=C(NCc1ccc(F)cc1)C1CCC(=O)N1C1CCCCC1 (centres undefined) -0.47%
COc1ccc(OC(=O)OCc2ccccc2)cc1 11.7%
Cc1cc(CNC[C@H]2O[C@@H](n3ccc(N)nc3=O)[C@H](O)[C@@H]2O)no1 9.68%
COc1cc2c(cc1CNC[C@H]1O[C@@H](n3ccc(N)nc3=O)[C@H](O)[C@@H]1O)OCO2 6.09%
C=CCNc1nnc(Cc2ccc(F)cc2)c(=O)[nH]1 4.71%
COc1cc2c(cc1NC(=O)c1cccc([N+](=O)[O-])c1)oc1ccccc12 1.77%
CN(CC(=O)N1CCN(Cc2ccccc2)CC1)S(=O)(=O)c1ccc(F)cc1 -3.86%
O=C(c1ccc(F)cc1)N1CCN(Cc2ccccc2)CC1 7.84%
OC(CN1CCN(Cc2ccccc2)CC1)c1ccc(F)cc1 (centres undefined) -1.4%
c1ccc(CN2CCN(C(c3ccccc3)c3ccccc3)CC2)cc1 16.6%
COc1ccccc1C1CCN(C(=O)c2cnn(-c3ccccc3)c2C)CC1 12.4%
O=C(Nc1ccc([N+](=O)[O-])cc1NC(=O)c1ccccc1)c1ccccc1 2.42%
CCC(=O)Nc1ccccc1N1CCN(c2ccc(F)cc2)CC1 2.63%
CCSc1nc2ccc(N3C(=O)C4C5C=CC(C5)C4C3=O)cc2s1 (centres undefined) -1.62%
CN1CCC(=O)N([C@H](CSc2ccc(Br)cc2)Cc2ccccc2)CC1 1.09%
COc1cc(OC)cc(C(=O)N2CCN(S(=O)(=O)c3ccc4c(c3)OCCO4)CC2)c1 9.94%
COc1cccc(/C(C)=N/Nc2ccc(S(=O)(=O)N3CCCCC3)cn2)c1 7.29%
C/C(=N\Nc1ccc(S(=O)(=O)N2CCCCC2)cn1)c1cccc(Br)c1 3.57%
CC(C)(C)OC(=O)NCCCC[C@H](NC(=O)c1nc[nH]c1C(=O)NC(c1ccccc1)c1ccccc1)C(=O)OC(C)(C)C 2.03%
CCN(C(=O)COC(=O)c1cccc(-n2cnnn2)c1)C1CCCCC1 11.8%
Cc1sc2ncn(CC(=O)N3CCN(c4ccccc4F)CC3)c(=O)c2c1S(=O)(=O)N1CCOCC1 2.91%
